# Data: publication PMC7862700, “An all-to-all approach to the identification of sequence-specific readers for epigenetic DNA modifications on cytosine”
# How the values were obtained:
# Assay in all cases: DAPPL (digital affinity profiling via proximity ligation, sequencing); 10 mM Tris-HCl pH 7.5, 50 mM NaCl, 1 mM DTT, 4% glycerol, room temperature, 30 min; GST-TFs on glutathione beads, 16-mer random dsDNA library, 0.1% formaldehyde crosslink after washing; high values mean tight binding
# Details in all cases: protein: recombinant; tags: N-terminal GST; dsDNA, one strand shown
# ERF = target: T1, ERF (Homo sapiens, UniProt P50548 1-548)
# T1 sequence: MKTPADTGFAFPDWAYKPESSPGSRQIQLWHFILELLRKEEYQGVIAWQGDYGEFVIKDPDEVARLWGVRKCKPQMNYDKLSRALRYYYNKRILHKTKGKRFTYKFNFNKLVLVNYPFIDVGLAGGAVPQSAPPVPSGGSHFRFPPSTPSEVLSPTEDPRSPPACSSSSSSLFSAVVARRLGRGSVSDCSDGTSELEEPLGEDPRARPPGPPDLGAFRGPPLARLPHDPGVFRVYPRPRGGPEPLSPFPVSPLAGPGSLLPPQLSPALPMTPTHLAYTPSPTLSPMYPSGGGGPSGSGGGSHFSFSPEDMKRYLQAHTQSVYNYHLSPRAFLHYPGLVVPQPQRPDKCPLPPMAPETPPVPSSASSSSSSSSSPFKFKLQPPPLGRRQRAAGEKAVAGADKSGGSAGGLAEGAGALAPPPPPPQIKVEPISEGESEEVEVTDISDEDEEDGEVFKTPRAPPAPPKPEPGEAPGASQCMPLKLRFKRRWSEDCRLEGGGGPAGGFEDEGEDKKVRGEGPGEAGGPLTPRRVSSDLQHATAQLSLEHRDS
# Summary of the method: (§1)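 Binding signal is each hexamer's read frequency for a factor divided by its frequency in the tag-only sample. The factors were GST-fused human transcription factors from yeast, captured on glutathione beads, DNA-barcoded and pooled with that sample. Pools were incubated with 200 nmole of a random double-stranded 16-mer DNA library in Tris/NaCl/DTT/glycerol buffer at room temperature for 30 min, then washed, crosslinked with 0.1% formaldehyde, proximity-ligated with BsaI/T4 ligase (1 h, 37 °C), PCR-amplified and sequenced on an Illumina NextSeq500.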
# ETV3L = target: T2, ETV3L (Homo sapiens, UniProt Q6ZN32 1-361)
# T2 sequence: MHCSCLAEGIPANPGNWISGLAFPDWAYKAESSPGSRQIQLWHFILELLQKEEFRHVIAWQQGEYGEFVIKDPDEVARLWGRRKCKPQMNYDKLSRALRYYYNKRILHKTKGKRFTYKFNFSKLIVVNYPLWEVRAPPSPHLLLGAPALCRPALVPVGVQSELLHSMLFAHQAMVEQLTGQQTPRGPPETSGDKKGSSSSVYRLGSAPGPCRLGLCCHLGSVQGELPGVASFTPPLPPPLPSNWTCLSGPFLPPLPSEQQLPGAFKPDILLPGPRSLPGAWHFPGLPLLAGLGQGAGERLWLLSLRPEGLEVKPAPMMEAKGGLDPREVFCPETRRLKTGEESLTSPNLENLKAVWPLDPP
# Summary of the method: as §1
# ETS2 = target: T3, ETS2 (Homo sapiens, UniProt P15036 1-469)
# T3 sequence: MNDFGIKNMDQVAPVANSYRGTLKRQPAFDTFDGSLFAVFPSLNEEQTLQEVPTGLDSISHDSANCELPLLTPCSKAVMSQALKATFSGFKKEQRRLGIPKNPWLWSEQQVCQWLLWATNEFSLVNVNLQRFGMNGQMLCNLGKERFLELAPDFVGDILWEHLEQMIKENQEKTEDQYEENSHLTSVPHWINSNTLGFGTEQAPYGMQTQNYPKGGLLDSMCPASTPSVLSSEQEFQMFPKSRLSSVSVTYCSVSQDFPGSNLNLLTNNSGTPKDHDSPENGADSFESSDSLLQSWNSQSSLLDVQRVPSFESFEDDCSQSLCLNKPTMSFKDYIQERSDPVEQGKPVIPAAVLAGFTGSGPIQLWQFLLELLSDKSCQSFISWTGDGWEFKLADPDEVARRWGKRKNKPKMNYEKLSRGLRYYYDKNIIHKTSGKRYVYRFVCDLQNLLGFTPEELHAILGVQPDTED
# Summary of the method: as §1
# SPDEF = target: T4, SPDEF (Homo sapiens, UniProt O95238 1-335)
# T4 sequence: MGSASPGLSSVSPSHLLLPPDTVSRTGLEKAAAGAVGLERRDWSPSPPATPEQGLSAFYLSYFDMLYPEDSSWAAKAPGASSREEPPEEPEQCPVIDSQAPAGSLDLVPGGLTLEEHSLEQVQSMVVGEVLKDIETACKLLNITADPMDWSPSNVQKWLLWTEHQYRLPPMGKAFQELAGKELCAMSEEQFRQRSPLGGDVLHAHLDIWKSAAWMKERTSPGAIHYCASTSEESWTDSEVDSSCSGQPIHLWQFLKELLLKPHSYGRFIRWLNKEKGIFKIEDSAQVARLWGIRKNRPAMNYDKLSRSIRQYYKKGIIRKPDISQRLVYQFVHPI
# Summary of the method: as §1
# ETV7 = target: T5, ETV7 (Homo sapiens, UniProt Q9Y603 1-341)
# T5 sequence: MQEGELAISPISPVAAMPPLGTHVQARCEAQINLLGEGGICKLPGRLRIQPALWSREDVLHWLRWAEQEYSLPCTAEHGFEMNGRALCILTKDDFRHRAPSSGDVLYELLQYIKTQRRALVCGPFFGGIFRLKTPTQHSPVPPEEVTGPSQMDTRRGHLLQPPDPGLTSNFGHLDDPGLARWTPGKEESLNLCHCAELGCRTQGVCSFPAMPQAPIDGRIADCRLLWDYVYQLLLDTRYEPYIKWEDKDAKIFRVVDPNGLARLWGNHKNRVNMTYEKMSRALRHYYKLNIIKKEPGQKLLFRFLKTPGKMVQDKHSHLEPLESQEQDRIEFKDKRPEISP
# Summary of the method: as §1
# ELF5 = target: T6, ELF5 (Homo sapiens, UniProt Q9UKW6-2 1-255)
# T6 sequence: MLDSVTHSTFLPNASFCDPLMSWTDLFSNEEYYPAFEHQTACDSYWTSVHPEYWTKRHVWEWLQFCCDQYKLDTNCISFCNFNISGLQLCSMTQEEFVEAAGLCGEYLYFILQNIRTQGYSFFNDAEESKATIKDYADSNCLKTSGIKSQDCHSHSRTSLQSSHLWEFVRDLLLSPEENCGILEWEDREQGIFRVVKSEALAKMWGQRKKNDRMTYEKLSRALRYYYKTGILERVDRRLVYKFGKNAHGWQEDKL
# Summary of the method: as §1
# ETV3 = target: T7, ETV3 (Homo sapiens, UniProt P41162-2 1-143)
# T7 sequence: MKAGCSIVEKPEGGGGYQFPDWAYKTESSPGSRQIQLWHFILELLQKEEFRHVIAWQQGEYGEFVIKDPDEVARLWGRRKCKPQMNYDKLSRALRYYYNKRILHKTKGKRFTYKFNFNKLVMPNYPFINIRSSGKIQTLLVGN
# Summary of the method: as §1
# ETV6 = ETV6 (Homo sapiens, UniProt P41212 1-452)
# Summary of the method: as §1
# Chain of ETV6 (P41212 whole entry): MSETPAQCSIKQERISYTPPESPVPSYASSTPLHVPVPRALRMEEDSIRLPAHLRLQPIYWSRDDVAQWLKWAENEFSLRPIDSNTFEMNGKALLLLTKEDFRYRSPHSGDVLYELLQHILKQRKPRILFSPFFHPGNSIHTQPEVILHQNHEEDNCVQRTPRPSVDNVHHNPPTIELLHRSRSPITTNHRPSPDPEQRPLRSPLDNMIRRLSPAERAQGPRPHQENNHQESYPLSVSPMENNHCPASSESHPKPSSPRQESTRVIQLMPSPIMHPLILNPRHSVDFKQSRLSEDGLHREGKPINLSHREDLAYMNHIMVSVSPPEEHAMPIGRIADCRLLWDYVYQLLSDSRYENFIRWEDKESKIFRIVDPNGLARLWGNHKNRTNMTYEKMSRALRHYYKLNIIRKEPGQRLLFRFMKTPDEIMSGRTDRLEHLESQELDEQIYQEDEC
Sequence,binding signal (ERF),binding signal (ETV3L),binding signal (ETS2),binding signal (SPDEF),binding signal (ETV7),binding signal (ELF5),binding signal (ETV3),binding signal (ETV6)
CTAAGC,"1.14 fold enrichment (6-mer frequency, TF over GST control)","1.09 fold enrichment (6-mer frequency, TF over GST control)","1.15 fold enrichment (6-mer frequency, TF over GST control)","1.06 fold enrichment (6-mer frequency, TF over GST control)","1.04 fold enrichment (6-mer frequency, TF over GST control)","1.07 fold enrichment (6-mer frequency, TF over GST control)","1.07 fold enrichment (6-mer frequency, TF over GST control)","1.08 fold enrichment (6-mer frequency, TF over GST control)"
TTGTTG,"1.13 fold enrichment (6-mer frequency, TF over GST control)","1.21 fold enrichment (6-mer frequency, TF over GST control)","1.1 fold enrichment (6-mer frequency, TF over GST control)","1.11 fold enrichment (6-mer frequency, TF over GST control)","1.12 fold enrichment (6-mer frequency, TF over GST control)","1.13 fold enrichment (6-mer frequency, TF over GST control)","1.19 fold enrichment (6-mer frequency, TF over GST control)","1.07 fold enrichment (6-mer frequency, TF over GST control)"
TAAGCT,"1.39 fold enrichment (6-mer frequency, TF over GST control)","1.25 fold enrichment (6-mer frequency, TF over GST control)","1.13 fold enrichment (6-mer frequency, TF over GST control)","1.11 fold enrichment (6-mer frequency, TF over GST control)","1.3 fold enrichment (6-mer frequency, TF over GST control)","1.04 fold enrichment (6-mer frequency, TF over GST control)","1.2 fold enrichment (6-mer frequency, TF over GST control)","1.15 fold enrichment (6-mer frequency, TF over GST control)"
GACCTA,"1.09 fold enrichment (6-mer frequency, TF over GST control)","1.31 fold enrichment (6-mer frequency, TF over GST control)","1.19 fold enrichment (6-mer frequency, TF over GST control)","1.13 fold enrichment (6-mer frequency, TF over GST control)","1.2 fold enrichment (6-mer frequency, TF over GST control)","1.15 fold enrichment (6-mer frequency, TF over GST control)","1.07 fold enrichment (6-mer frequency, TF over GST control)","1.22 fold enrichment (6-mer frequency, TF over GST control)"
CACCAT,"1.12 fold enrichment (6-mer frequency, TF over GST control)","1.16 fold enrichment (6-mer frequency, TF over GST control)","1.08 fold enrichment (6-mer frequency, TF over GST control)","1.02 fold enrichment (6-mer frequency, TF over GST control)","1.15 fold enrichment (6-mer frequency, TF over GST control)","1.1 fold enrichment (6-mer frequency, TF over GST control)","1.05 fold enrichment (6-mer frequency, TF over GST control)","1.04 fold enrichment (6-mer frequency, TF over GST control)"
